Many of the other results were omitted from the sample, so hits are more common in it than they were.
IDE exosite inh = exo-site inhibitors of human IDE, primary screen, biochemical, fluorescence anisotropy, probe displacement; z-score at 20 µM; purified IDE, FL-6b probe fluorescence polarization; hits give low values; hit rate 6.3% among 17,000; Insulin-degrading enzyme (Homo sapiens), P14735;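 active means z-score of -3 or lower, meaning strong loss of probe binding signal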;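 further: His-tagged human IDE residues 42-1019 made in E. coli with 30 nM FL-6b probe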
Target sequence (P14735 42-1019 limits assumed): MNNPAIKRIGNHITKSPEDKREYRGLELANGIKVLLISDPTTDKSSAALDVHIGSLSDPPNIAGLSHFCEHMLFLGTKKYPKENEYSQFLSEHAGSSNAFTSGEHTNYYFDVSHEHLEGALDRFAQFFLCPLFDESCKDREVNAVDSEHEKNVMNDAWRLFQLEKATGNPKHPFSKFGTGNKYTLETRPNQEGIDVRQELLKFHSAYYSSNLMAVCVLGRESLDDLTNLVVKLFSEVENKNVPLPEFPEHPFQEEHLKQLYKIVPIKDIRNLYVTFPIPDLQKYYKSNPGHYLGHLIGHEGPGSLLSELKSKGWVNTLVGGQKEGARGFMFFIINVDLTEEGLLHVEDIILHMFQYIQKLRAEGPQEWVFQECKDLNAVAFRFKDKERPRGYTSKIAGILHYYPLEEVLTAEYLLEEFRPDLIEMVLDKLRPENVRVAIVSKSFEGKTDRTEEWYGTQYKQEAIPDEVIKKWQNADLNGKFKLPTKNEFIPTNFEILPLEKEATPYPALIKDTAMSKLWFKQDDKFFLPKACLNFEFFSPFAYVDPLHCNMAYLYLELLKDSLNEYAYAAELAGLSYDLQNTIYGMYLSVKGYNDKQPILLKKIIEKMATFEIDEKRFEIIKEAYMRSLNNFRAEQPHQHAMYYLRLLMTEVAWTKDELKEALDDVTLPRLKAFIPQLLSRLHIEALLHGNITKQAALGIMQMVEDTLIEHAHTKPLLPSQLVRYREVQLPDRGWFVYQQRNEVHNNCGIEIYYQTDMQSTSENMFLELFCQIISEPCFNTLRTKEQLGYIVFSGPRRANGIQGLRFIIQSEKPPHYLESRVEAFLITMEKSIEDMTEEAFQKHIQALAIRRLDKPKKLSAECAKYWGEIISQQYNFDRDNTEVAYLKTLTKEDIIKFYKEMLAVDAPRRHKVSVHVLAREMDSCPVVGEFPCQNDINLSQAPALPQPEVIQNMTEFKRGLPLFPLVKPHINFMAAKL
* hit, by the source's call; ! = not active in a repeat.

SMILES | IDE exosite inh
CCCNC(=O)N1CC(=O)N2[C@@H](CO)[C@@H](c3ccc(C#Cc4cccc(OC)c4)cc3)[C@@H]2C1 | -1.3
O=C(Nc1ccccc1F)N1CCCCN2[C@H](CO)[C@@H](c3ccc(C#Cc4cccnc4)cc3)[C@@H]2C1 | -1.8
CC(C)CC#Cc1ccc([C@H]2[C@@H](CO)N3C(=O)CN(C(=O)c4ccc5c(c4)OCO5)C[C@H]23)cc1 | 0.84
O=C(C1CCC1)N1CC(=O)N2[C@H](CO)[C@H](c3ccc(-c4ccccc4F)cc3)[C@H]2C1 | -11*
COCC(=O)Nc1ccc2c(c1)[C@H]1C[C@H](CC(=O)N[C@H](C)c3ccccc3)O[C@H](CO)[C@H]1O2 | -0.9
COCC(=O)N1[C@@H]2c3ccc(/C=C/c4ccccc4)c(=O)n3C[C@H]1[C@H](CO)[C@H]2C(=O)N1CCOCC1 | -0.14
COc1ccccc1-c1ccccc1[C@H]1[C@@H](C#N)N(C(=O)C2CC2)[C@@H]1CO | 2.2
COc1ccccc1-c1ccc([C@@H]2[C@@H](C#N)N(C(=O)NC3CCCCC3)[C@@H]2CO)cc1 | -10*
O=C(Nc1ccccc1F)N1CC(=O)N2[C@@H](CO)[C@H](c3ccc(C#Cc4ccccc4)cc3)[C@@H]2C1 | -8.9*
N#C[C@H]1[C@H](c2ccc(C#Cc3ccccc3F)cc2)[C@H](CO)N1C(=O)C1CC1 | -1.2
COc1ccccc1-c1ccc([C@@H]2[C@H](C#N)N(C(=O)CN(C)C)[C@H]2CO)cc1 | -5.1*
O=C(c1ccccn1)N1CC(=O)N2[C@H](CO)[C@H](c3ccc(C#CC4CCCC4)cc3)[C@@H]2C1 | 1.6
O=C(NC1CCCC1)N1CC(=O)N2[C@H](CO)[C@@H](c3ccc(-c4cccnc4)cc3)[C@H]2C1 | -1.8
O=C(Nc1ccccc1F)N1CCCCN2[C@@H](CO)[C@H](c3ccc(C#Cc4cccnc4)cc3)[C@@H]2C1 | -4.7*
CN(C)CC(=O)N1CC(=O)N2[C@H](CO)[C@@H](c3ccc(/C=C/c4ccccc4)cc3)[C@H]2C1 | -5.6*
O=C(C1CCC1)N1CC(=O)N2[C@H](CO)[C@H](c3ccc(-c4cccnc4)cc3)[C@H]2C1 | -2.1
N#Cc1cccc(-c2ccc(C3[C@H]4CNC[C@@H]3N4Cc3cc(-c4ccccc4)on3)cc2)c1 (stereo not given in full) | 0.99
CCC(=O)N1CC(=O)N2[C@H](CO)[C@@H](c3ccc(C#Cc4cccnc4)cc3)[C@@H]2C1 | -0.31
COc1ccc(-c2ccc([C@@H]3[C@@H](CO)N4C(=O)CN(C(=O)c5cccnc5)C[C@H]34)cc2)cc1 | 0.58
O=C(c1cnccn1)N1CC(=O)N2[C@H](CO)[C@H](c3ccc(-c4cccc(F)c4)cc3)[C@@H]2C1 | -0.31
CC(C)NC(=O)N1CC(=O)N2[C@H](CO)[C@@H](c3ccc(/C=C/c4ccccc4)cc3)[C@H]2C1 | -6.9*
COc1cccc(C#Cc2ccc([C@@H]3[C@@H](CO)N4C(=O)CN(C(=O)Cc5ccccc5)C[C@@H]34)cc2)c1 | 0.0021
CCC(=O)N1CCCCN2[C@H](C1)[C@H](c1ccc(C#Cc3ccccc3F)cc1)[C@@H]2CO | -4.6*
COc1ccc(-c2cn(CC[C@H]3CC[C@H](NC(=O)c4cnccn4)[C@@H](CO)O3)nn2)cc1 | 0.21
O=C(Nc1ccccc1)N1CCCCN2[C@H](CO)[C@@H](c3ccc(C#Cc4cccnc4)cc3)[C@H]2C1 | 2.1
SMILES | IDE exosite inh
Cc1cccc(-c2ccc([C@H]3[C@H]4CN(C(=O)c5ccccc5)CC(=O)N4[C@H]3CO)cc2)c1 | -0.72
C[C@@H]1CN([C@@H](C)CO)C(=O)c2cc(NS(=O)(=O)c3cn(C)cn3)ccc2O[C@H]1CN(C)S(=O)(=O)c1ccc(F)cc1 | -0.032
O=C(CCN1CCCCC1)N[C@@H]1CC[C@H](CC(=O)N2CCC(Cc3ccccc3)CC2)O[C@@H]1CO | 1.4
CCCC(=O)Nc1ccc2c(c1)OC[C@@H](C)N(CC1CCOCC1)C[C@@H](C)[C@H](OC)CN(C)C2=O | 1.5
COCC(=O)N1CC(=O)N2[C@@H](CO)[C@H](c3ccc(-c4ccccc4F)cc3)[C@@H]2C1 | 0.036
COC(=O)C[C@H]1C[C@@H]2c3cc(NC(=O)c4ccc5c(c4)OCO5)ccc3O[C@@H]2[C@@H](CO)O1 | -0.72
COc1cccc(CN2C[C@@H]3N[C@H](C2)C3c2ccc(-c3ccccc3F)cc2)c1 (stereo not given in full) | -5.1*!
C/C=C/c1ccc(C2[C@@H]3CN(C(=O)NC4CCCCC4)C[C@H]2N3)cc1 (stereo not given in full) | -0.36
CCCC#Cc1ccc([C@H]2[C@@H](CO)N3CCCCN(Cc4cncnc4)C[C@H]23)cc1 | -1.8
COCC(=O)N1CCCCN2[C@H](C1)[C@@H](c1ccc(-c3ccc(OC)cc3)cc1)[C@@H]2CO | 1.4
O=C(C1CC1)N1CC(=O)N2[C@@H](CO)[C@@H](c3ccc(-c4ccccc4F)cc3)[C@@H]2C1 | -8.4*
N#Cc1cccc(-c2ccc([C@H]3[C@H]4CN(C(=O)Nc5ccc(F)cc5)CCCCN4[C@H]3CO)cc2)c1 | 3.6
COc1ccc2c3c(n(C)c2c1)[C@H](CO)NCC31CN(Cc2ccc(-c3ccccn3)cc2)C1 | -0.87
C[C@@H]1CCCCO[C@@H](CN(C)C(=O)c2ccncc2)[C@H](C)CN([C@H](C)CO)C(=O)c2cc(NC(=O)CCC(F)(F)F)ccc2O1 | -0.31
CC(C)C#Cc1ccc([C@@H]2[C@@H](CO)N3CCCCN(S(=O)(=O)Cc4ccccc4)C[C@H]23)cc1 | 1.2
C/C=C/c1ccc([C@@H]2[C@@H](C#N)N(C(=O)CN3CCOCC3)[C@H]2CO)cc1 | 1.1
O=C(NC[C@H]1N[C@H](CO)[C@@H]1c1ccccc1)C1CCC1 | 0.4
O=C(c1ccncc1)N1CCCCN2[C@H](C1)[C@H](c1ccc(-c3ccccc3)cc1)[C@@H]2CO | 1.9
C/C=C/c1ccc([C@@H]2[C@H]3CN(C(=O)CN(C)C)CCCCN3[C@H]2CO)cc1 | 1.1
N#C[C@@H]1[C@@H](c2ccccc2-c2ccccc2)[C@@H](CO)N1C(=O)NC1CCCC1 | 1
CCCC#Cc1ccc([C@@H]2[C@@H](CO)N3CCCCN(C(=O)NC4CCCC4)C[C@H]23)cc1 | -4.9*
CCS(=O)(=O)N1CCCCN2[C@H](C1)[C@H](c1ccc(-c3ccccc3F)cc1)[C@@H]2CO | 0.99
COc1ccccc1-c1ccc([C@H]2[C@H](CO)N3CCCCN(C(=O)c4ccncc4)C[C@@H]23)cc1 | -2.5
Cc1ccc(-c2ccc([C@@H]3[C@@H](CO)N4C(=O)CN(C(=O)c5ccccc5)C[C@H]34)cc2)cc1 | 0.83
COc1ccccc1-c1ccc(C2[C@H]3CNC[C@@H]2N3Cc2cc(-c3ccccc3)on2)cc1 (stereo not given in full) | -1.1
Cc1noc(C)c1S(=O)(=O)Nc1ccc2c(c1)CC(=O)N([C@H](C)CO)C[C@H](C)[C@H](CN(C)Cc1ccc(Oc3ccccc3)cc1)O2 | 0.079
COc1ccc(-c2ccc([C@@H]3[C@H]4CNCC(=O)N4[C@H]3CO)cc2)cc1 | 0.96
COc1ccc(-c2ccc([C@H]3[C@H](CO)N4C(=O)CN(C(=O)NC(C)C)C[C@@H]34)cc2)cc1 | -3.8*
Cc1cccc(-c2ccc([C@H]3[C@H](CO)N4CCCCN(CCC(F)(F)F)C[C@@H]34)cc2)c1 | -0.21
CCC(=O)N1CC(=O)N2[C@H](C1)[C@H](c1ccc(-c3ccc(C(=O)N(C)C)cc3)cc1)[C@@H]2CO | -0.39

Screens: PubChem, Broad Institute
